Experimental data taken from PubChem BioAssay.
Active and inactive are the calls of the source. Unless noted, no rule for the calls is given here.

Tests used:
[1] = compound effects on lung adenocarcinoma cell viability – A549, calcein-AM fluorescence, 48 h, basal, profiling panel (AID 1162); conditions: higher = more signal; also: test concentration not given here
[2] = compound effects on differentiated 3T3-L1 adipocyte viability – cell-based, 3T3-L1 adipocytes, calcein-AM fluorescence, 48 h, basal, profiling panel (AID 1163); conditions: 3T3-L1 adipocytes viability, higher = more signal; also: test concentration not given here
[3] = compound effects on hepatocellular carcinoma cell viability – HepG2, calcein-AM fluorescence, 48 h, basal, profiling panel (AID 1164); conditions: higher = more signal; also: test concentration not given here
[4] = compound effects on multiple myeloma cell viability – MM1S, calcein-AM fluorescence, 48 h, basal, profiling panel (AID 1165); conditions: higher = more signal; also: test concentration not given here
[5] = calcein-AM signal in unstimulated myeloma cells – cell-based, calcein-AM fluorescence, 48 h, PK04 Diversity Set, profiling panel (AID 1166); conditions: RPMI8226 myeloma viability, higher = more signal;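 also: cells grown under basal conditions without added stimulus; test concentration not given here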
[6] = JC-1 mitochondrial signal, unstimulated HepG2 cells – cell-based, JC-1 fluorescence, 24 h, 100 nL compound, profiling panel (AID 1167); conditions: HepG2 mitochondrial potential, higher = more signal; also: test concentration not given here
[7] = JC-1 mitochondrial signal, unstimulated adipocytes – cell-based, JC-1 fluorescence, 3T3-L1 adipocytes, 24 h, 100 nL compound, profiling panel (AID 1168); conditions: JC-1 mitochondrial fluorescence, higher = more signal, called active from +8 up or from −8 down; also: test concentration not given here
[8] = JC-1 mitochondrial signal, unstimulated myeloma cells – cell-based, JC-1 fluorescence, RPMI8226, 24 h, 100 nL compound, profiling panel (AID 1169); conditions: JC-1 mitochondrial potential fluorescence, higher = more signal; also: test concentration not given here
[9] = JC-1 mitochondrial signal, unstimulated MM1S myeloma – cell-based, JC-1 fluorescence, 24 h, 100 nL compound, profiling panel (AID 1170); conditions: MM1S mitochondrial potential, higher = more signal; also: test concentration not given here
[10] = resazurin metabolic signal in A549 cells – cell-based, resazurin fluorescence, 24 h, PK04 Diversity Set, profiling panel (AID 1171); conditions: A549 viability, higher = more signal, called active from +8 up or from −8 down; also: test concentration not given here
[11] = resazurin metabolic signal in HepG2 cells – cell-based, resazurin fluorescence, 24 h, PK04 Diversity Set, profiling panel (AID 1172); conditions: HepG2 viability, higher = more signal; also: test concentration not given here
[12] = budding yeast growth changes without added modifier – OD600, strain BY4716, 24 h, basal condition, primary screen (AID 1173); conditions: S. cerevisiae BY4716 growth, OD600, 24 h; higher = more signal, called active from +8 up or from −8 down
[13] = viability profiling in MM1S myeloma cells – cell-based, resazurin fluorescence, basal, 24 h, PK04 Diversity Set, profiling panel (AID 1174); conditions: higher = more signal, called active from +8 up or from −8 down; also: test concentration not given here
[14] = target: Dihydroorotate dehydrogenase (quinone), mitochondrial (Plasmodium falciparum (isolate 3D7)) (UniProt Q08210); experiment: inhibition of P. falciparum DHODH – biochemical, C-terminal His tag, absorbance 600 nm, primary screen (AID 1175); conditions: PfDHODH enzyme, DCIP absorbance 600 nm; higher = more signal, called active from +8 up or from −8 down;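 also: recombinant parasite enzyme with a five histidine tag at its C terminus; test concentration not given here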
[15] = inhibition of PAO1 biofilm formation – strain PAO1, LB-PBS medium, absorbance 600 nm, primary screen (AID 1176); also: test concentration not given here; conditions: P. aeruginosa PAO1 growth/biofilm, A600, 12 h; higher = more signal
[16] = growth modulation of vineyard yeast isolate – strain RM11-1a, OD600, basal, 24 h, primary screen (AID 1177);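 also: cultures grown under basal conditions with no added stressor; test concentration not given here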; conditions: S. cerevisiae RM11-1a growth, OD600, 24 h; higher = more signal, called active from +8 up or from −8 down
[17] = growth of efflux-deficient E. coli DRC39 – strain DRC39, OD650, 24 h, E. coli filamentation inducers, primary screen (AID 1178);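 also: growth measured as culture turbidity by optical density at 650 nm; test concentration not given here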; conditions: E. coli DRC39 acrAB, higher = more signal, called active from +8 up or from −8 down
[18] = growth of efflux-deficient E. coli DRC39 – strain DRC39, OD650, 48 h, E. coli filamentation inducers, primary screen (AID 1179);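 also: screen aims at cell division blockers that make cells filament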; conditions: E. coli DRC39 delta-acrAB growth, higher = more signal, called active from +8 up or from −8 down
[19] = viability profiling in RPMI8226 myeloma cells – cell-based, resazurin fluorescence, basal, 24 h, PK04 Diversity Set, profiling panel (AID 1180); conditions: higher = more signal;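 also: RPMI8826 multiple myeloma cell line at 5000 cells per well; test concentration not given here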
[20] = target: E3 ubiquitin-protein ligase XIAP (Homo sapiens) (UniProt P98170); experiment: small molecules binding XIAP protein – biophysical, small-molecule microarray, fluorescence 635 nm, primary screen (AID 1181); conditions: higher = more signal;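 also: score merges 667 nm emission and signal to noise over triplicate slides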
Sequence of E3 ubiquitin-protein ligase XIAP (Homo sapiens) (P98170 whole entry, looked up): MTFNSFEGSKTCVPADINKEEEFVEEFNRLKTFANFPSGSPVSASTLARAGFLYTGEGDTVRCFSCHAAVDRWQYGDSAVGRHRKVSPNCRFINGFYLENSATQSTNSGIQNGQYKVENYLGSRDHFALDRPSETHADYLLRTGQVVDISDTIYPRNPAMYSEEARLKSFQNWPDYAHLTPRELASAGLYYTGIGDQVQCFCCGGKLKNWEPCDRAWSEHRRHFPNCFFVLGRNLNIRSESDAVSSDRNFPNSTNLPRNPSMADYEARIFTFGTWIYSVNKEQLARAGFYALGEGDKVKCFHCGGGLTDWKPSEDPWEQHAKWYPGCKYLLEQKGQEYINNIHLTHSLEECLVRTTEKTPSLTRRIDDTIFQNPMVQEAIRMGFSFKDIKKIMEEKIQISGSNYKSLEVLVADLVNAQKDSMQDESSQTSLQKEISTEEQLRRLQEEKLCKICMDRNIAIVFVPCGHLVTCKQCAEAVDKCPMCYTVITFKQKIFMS

Sequence of Dihydroorotate dehydrogenase (quinone), mitochondrial (Plasmodium falciparum (isolate 3D7)) (Q08210 whole entry, looked up): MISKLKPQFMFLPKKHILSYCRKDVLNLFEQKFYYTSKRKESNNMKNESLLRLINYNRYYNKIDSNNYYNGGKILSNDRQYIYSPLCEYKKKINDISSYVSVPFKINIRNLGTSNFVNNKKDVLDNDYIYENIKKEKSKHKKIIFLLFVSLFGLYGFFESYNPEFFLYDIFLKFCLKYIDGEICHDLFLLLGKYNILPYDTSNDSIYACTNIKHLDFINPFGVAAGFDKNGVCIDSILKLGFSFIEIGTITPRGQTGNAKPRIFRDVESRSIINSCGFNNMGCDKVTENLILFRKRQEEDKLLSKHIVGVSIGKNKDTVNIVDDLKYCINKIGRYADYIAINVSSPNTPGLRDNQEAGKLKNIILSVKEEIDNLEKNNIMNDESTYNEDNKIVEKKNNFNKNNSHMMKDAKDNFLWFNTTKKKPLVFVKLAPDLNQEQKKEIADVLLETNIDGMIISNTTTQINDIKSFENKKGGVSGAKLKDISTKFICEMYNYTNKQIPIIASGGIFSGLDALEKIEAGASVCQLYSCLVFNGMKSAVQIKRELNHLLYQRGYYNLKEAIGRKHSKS

Compound | z-score [1] | z-score [2] | z-score [3] | z-score [4] | z-score [5] | z-score [6] | z-score [7] | z-score [8] | z-score [9] | z-score [10] | z-score [11] | z-score [12] | z-score [13] | composite z-score [14] | z-score [15] | z-score [16] | z-score [17] | z-score [18] | z-score [19] | composite z-score [20]
CN(C)C(=O)[C@@]1(Cc2ccccc2CN=[N+]=[N-])COC(c2ccc(OCCCO)cc2)=N1 | -0.113 | 0.442 | 0.0407 | -3.51 | -2.76 | 1.21 | 1.1 (inactive) | -1.08 | -1.65 | 0.0714 (inactive) | 1.01 | -4.86 (inactive) | -1.19 (inactive) | -0.311 (inactive) | -0.732 (inactive) | 3.73 (inactive) | 1.04 (inactive) | 1.58 (inactive) | 0.196 | 0.153
O=C1c2ccccc2[C@@]2(Cc3ccccc3N(Cc3ccccc3)C2=O)[C@H](c2ccc(CO)cc2)N1Cc1ccccc1Cl | -0.334 | 0.331 | -0.826 | -0.411 | 0.139 | 1.1 | -0.407 (inactive) | -0.972 | -0.316 | -0.166 (inactive) | 0.645 | 0.0388 (inactive) | 0.685 (inactive) | -3.2 (inactive) | -0.425 (inactive) | 0.0513 (inactive) | 0.134 (inactive) | 0.86 (inactive) | 0.694 | 0.147
Cc1ccc(C(C)CC(O)C2C=CC3C(=O)N(C)C(=O)C3N2Nc2ccccc2)o1 (stereo not given) | -0.428 | -1.01 | 0.345 | -0.144 | 0.0166 | -1.35 | -0.592 (inactive) | 0.347 | -0.249 | -0.18 (inactive) | -0.243 | 0.372 (inactive) | -0.855 (inactive) | 0.164 (inactive) | 0.695 (inactive) | 0.051 (inactive) | -1 (inactive) | -0.466 (inactive) | -0.874 | 0.198
CCOC(=O)C[C@H]1[C@H](OC(=O)c2ccccc2-c2ccccc2)[C@@H](NC(=O)c2ccc3ccccc3c2)c2cc(OCCCO)ccc2N1C(=O)Cc1ccc(OC)cc1 | 0.0867 | 0.152 | 0.278 | 0.306 | -0.543 | -0.175 | 0.367 (inactive) | -0.49 | 0.0571 | -0.439 (inactive) | -0.397 | 0.118 (inactive) | -0.142 (inactive) | -0.0597 (inactive) | -0.283 (inactive) | -0.899 (inactive) | -0.516 (inactive) | -0.404 (inactive) | -0.0439 | 0.0711
COC(=O)C(CC#Cc1ccc2c(c1)[C@]1(C(=O)N2)[C@H](c2ccc(OCCO)cc2)N2[C@H](c3ccccc3)[C@H](c3ccccc3)OC(=O)[C@H]2[C@@H]1C(=O)N1CCCCCCC1)C(=O)OC | 0.996 | 0.915 | 0.846 | 0.491 | -1.88 | -0.386 | -1.82 (inactive) | -1.08 | -1.36 | -0.387 (inactive) | -0.198 | 1.12 (inactive) | -0.223 (inactive) | 0.365 (inactive) | 2.9 (inactive) | 1.3 (inactive) | -0.8 (inactive) | 0.136 (inactive) | -1.02 | 0.997
CC(C)c1nc2cc(Br)ccc2c(=O)o1 | -0.374 | 0.124 | -1.32 | 0.345 | -0.262 | -0.0593 | 0.316 (inactive) | 0.593 | -0.259 | 0.0924 (inactive) | 0.693 | 1.25 (inactive) | -0.47 (inactive) | 0.374 (inactive) | 0.13 (inactive) | 0.0542 (inactive) | 0.692 (inactive) | 1.24 (inactive) | 0.0076 | 0.0705
C=C(COC)/C(=C/C[C@@H](OC(C)=O)c1ccccc1OCCO)c1cnc2ccccc2c1 | 0.106 | 1.5 | -0.268 | -2.48 | -1.14 | 0.23 | -0.433 (inactive) | 0.328 | 1.4 | -1.69 (inactive) | -1.15 | -2.19 (inactive) | -0.975 (inactive) | -7.89 (inactive) | -0.104 (inactive) | 0.315 (inactive) | -1.17 (inactive) | -0.828 (inactive) | -0.3 | 0.0739
CCOC(=O)c1cn(C[C@H](Cc2ccccc2)NC(=O)N[C@H](CO)CCc2oc(C(C)=O)c(C(=O)OC)c2C(=O)OC)nn1 | -0.462 | 1.16 | 0.0702 | -0.0594 | -1.88 | -1 | 0.871 (inactive) | -0.44 | -0.0478 | -0.636 (inactive) | -0.756 | -2.76 (inactive) | 0.225 (inactive) | -3.55 (inactive) | -0.227 (inactive) | -0.669 (inactive) | -0.124 (inactive) | -0.356 (inactive) | -0.458 | -0.0835
O=C1C[C@]2(c3ccc([N+](=O)[O-])cc3)C(=O)N(C3CC3)c3cc(CO)ccc3[C@H]2N1C1CCCCC1 | -0.164 | -0.898 | 0.214 | -0.464 | 0.474 | -1.07 | -0.185 (inactive) | -0.691 | -0.993 | -0.332 (inactive) | 0.277 | 0.462 (inactive) | -0.0174 (inactive) | -3.75 (inactive) | 0.475 (inactive) | 0.3 (inactive) | 0.0977 (inactive) | 0.284 (inactive) | -0.34 | -0.0286
